Holding throughout (assay): NCI-60 one-dose screen, 48 h (100 = growth as untreated, 0 = no growth, -100 = all killed)
One assay deals with NCI-H23 lung. The following applies: 10 µM unless noted.
Another assay relates to NCI-H226 lung. Particulars: 10 µM unless noted.
The subject of another assay is NCI-H322M lung. Particulars: 10 µM unless noted.
For the next assay, the system named is NCI-H460 lung. The following applies: 10 µM unless noted.
In a further assay the test system is HOP-92 NSCLC. The following applies: 10 µM.
The subject of another assay is NCI-H522 lung. Particulars: 10 µM.
In another assay the test system is A549/ATCC NSCLC. Particulars: 10 µM unless noted.
The test system of another assay is 786-0 renal. The following applies: 10 µM unless noted.
Another assay relates to COLO 205 colon. Particulars: 10 µM unless noted.
The test system of the next assay is DU-145 prostate. Particulars: 10 µM unless noted.
In another assay the test system is K-562 leukemia. Particulars: 10 µM unless noted.
Another assay has as its system MDA-MB-231 breast. The following applies: 10 µM unless noted.
For the next assay, the system named is RXF 393 renal. The following applies: 10 µM unless noted.
In another assay the test system is SF-268 CNS. Particulars: 10 µM unless noted.
The subject of a further assay is SF-295 CNS. Particulars: 10 µM unless noted.
For another assay, the system named is SF-539 CNS. Particulars: 10 µM unless noted.
A further assay deals with UACC-257 melanoma. Particulars: 10 µM unless noted.
The subject of a further assay is M14 melanoma. Particulars: 10 µM unless noted.
In a further assay the test system is MALME-3M melanoma. The following applies: 10 µM unless noted.

About 83,000 compounds went through this panel and 20% of them were active in at least one assay; those are over-represented in the sample as a whole.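 Treatment: one concentration, 48 hours, 96-well format. Scoring: percent growth, with anything below 10 considered active.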 Values without a mark were called inactive. Calls of active or inactive are those of the source.

Take `C[C@@H](c1ccc2c(c1)[nH]c1ccc(Cl)cc12)c1nc2ccc(Cl)cc2[nH]1`: the growth was 85.6% with NCI-H23 lung; 101% with NCI-H226 lung; 85.8% in the assay with NCI-H322M lung; 82.4% in the assay on NCI-H460 lung; 99.5% in the assay with HOP-92 NSCLC; 43.6% with NCI-H522 lung. Besides, the growth is 88.3% in the assay on A549/ATCC NSCLC; 75.9% in the assay on 786-0 renal; 116% in the assay on COLO 205 colon; 90.7% in the assay with DU-145 prostate; 52.6% in the assay with K-562 leukemia; 60.1% with MDA-MB-231 breast. Also, the growth with RXF 393 renal was 101%; with SF-268 CNS it was 80.9%; in the assay on SF-295 CNS, 99.4%; in the assay on SF-539 CNS it was 85.7%; in the assay with UACC-257 melanoma, 98%; in the assay with M14 melanoma it was 100%.
As for `COc1cccc(Cn2cc3c(c2)-c2oncc2CC3)c1`, the growth in the assay on NCI-H23 lung was 16.3%; in the assay on NCI-H226 lung, 13.8%; with NCI-H322M lung, 19.2%; in the assay with NCI-H460 lung it was 1.35% (active); in the assay with HOP-92 NSCLC, 97.1%; in the assay with NCI-H522 lung, 29.5%. Besides, the growth is 28.3% in the assay on A549/ATCC NSCLC; 30.2% with 786-0 renal; 9.83% (active) in the assay on COLO 205 colon; 11.3% in the assay on DU-145 prostate; 13.6% with K-562 leukemia; 5.68% (active) in the assay with MDA-MB-231 breast. Further, the growth was 8.73% (active) with RXF 393 renal; 37.6% with SF-268 CNS; -29.1% (active) in the assay with SF-295 CNS; -7.13% (active) in the assay on SF-539 CNS; 73.1% in the assay on UACC-257 melanoma; 12.5% in the assay on M14 melanoma.
In the case of `COc1ccc(/C=C2\SC(=O)N(Cc3cc(=O)oc4ccc(OC)cc34)C2=O)cc1`, the growth with NCI-H23 lung is 71.6%; in the assay on NCI-H226 lung, 67.9%; in the assay with NCI-H322M lung, 84.9%; in the assay with NCI-H460 lung it was 94.1%; with HOP-92 NSCLC it was 86%; with NCI-H522 lung, 77.9%. For the same compound, the growth in the assay on A549/ATCC NSCLC is 96.4%; with 786-0 renal, 83.9%; in the assay on COLO 205 colon, 111%; in the assay on DU-145 prostate it was 91.3%; in the assay with K-562 leukemia it was 54.2%; in the assay on MDA-MB-231 breast, 83.1%. The growth with RXF 393 renal is 110%; in the assay with SF-268 CNS, 88.8%; in the assay on SF-295 CNS, 82.7%; with SF-539 CNS, 89.6%; in the assay with UACC-257 melanoma it was 100%; in the assay with M14 melanoma, 92.7%.
As for `COc1ccc(OC)c(Cn2cc3c(c2)-c2oncc2CC3)c1`, the growth is 28.8% in the assay with NCI-H23 lung; 70.2% in the assay on NCI-H226 lung; 26% in the assay on NCI-H322M lung; 14.1% in the assay on NCI-H460 lung; 59.8% in the assay with HOP-92 NSCLC; 50.3% with NCI-H522 lung. Moreover, the growth in the assay on A549/ATCC NSCLC was 43.3%; in the assay on 786-0 renal, 46%; with COLO 205 colon it was 35.8%; in the assay on DU-145 prostate it was 52%; with K-562 leukemia, 14.7%; in the assay with MDA-MB-231 breast, 42%. The growth is 36.7% with RXF 393 renal; 57.5% in the assay on SF-268 CNS; -8.86% (active) with SF-295 CNS; -7.35% (active) in the assay with SF-539 CNS; 60.5% with UACC-257 melanoma; 4.07% (active) with M14 melanoma.
Turning to `N=C(N)N=Nc1ccc(NN=C(N)N)cc1`, the growth was 104% with NCI-H23 lung; 81.5% in the assay with NCI-H226 lung; 126% with NCI-H322M lung; 85.8% in the assay on NCI-H460 lung; 96% with HOP-92 NSCLC; 88.1% in the assay with NCI-H522 lung. The growth in the assay with A549/ATCC NSCLC was 8.54% (active); in the assay with 786-0 renal, 98.9%; in the assay with COLO 205 colon, 64.1%; in the assay with DU-145 prostate, 95.4%; in the assay on K-562 leukemia it was 96.2%; in the assay on MALME-3M melanoma, 138%. Moreover, the growth in the assay with MDA-MB-231 breast is 86.2%; in the assay on RXF 393 renal it was 81.6%; with SF-295 CNS it was 101%; in the assay on UACC-257 melanoma it was 94%; in the assay with M14 melanoma, 78.6%.
`O=C(/C=C/c1ccc(Br)cc1)c1ccccc1`: the growth is 97.9% with NCI-H23 lung; 90.8% in the assay with NCI-H226 lung; 106% with NCI-H322M lung; 101% in the assay with NCI-H460 lung; 96.2% with HOP-92 NSCLC; 77.8% with NCI-H522 lung. Also, the growth in the assay on A549/ATCC NSCLC was 73%; with 786-0 renal, 85.1%; in the assay on COLO 205 colon it was 109%; in the assay on DU-145 prostate, 95.6%; with K-562 leukemia, 59.4%; in the assay with MALME-3M melanoma, 104%. Moreover, the growth in the assay on MDA-MB-231 breast was 101%; in the assay on RXF 393 renal, 98.7%; in the assay on SF-268 CNS it was 90.9%; in the assay with SF-295 CNS it was 96.7%; in the assay on SF-539 CNS it was 100%; in the assay with UACC-257 melanoma it was 84.3%. In the assay with M14 melanoma, the growth was 87.6%.
On to `COc1ccc(/C=C(/C(=O)N2CCCCC2)c2cc(OC)c(OC)c(OC)c2)cc1`, for which the growth was 36.3% in the assay with NCI-H23 lung; 94.8% with NCI-H226 lung; 45.2% with NCI-H322M lung; 11.6% in the assay on NCI-H460 lung; 45.5% in the assay on HOP-92 NSCLC; -24.2% (active) in the assay on NCI-H522 lung. The growth was 34.9% in the assay with A549/ATCC NSCLC; 23.5% in the assay on 786-0 renal; -14.6% (active) in the assay on COLO 205 colon; 9.17% (active) in the assay on DU-145 prostate; 11% in the assay with K-562 leukemia; 41.5% in the assay on MDA-MB-231 breast. Further, the growth in the assay on RXF 393 renal was -1.64% (active); with SF-268 CNS it was 50.1%; in the assay on SF-295 CNS, 14.1%; in the assay on SF-539 CNS, -10.5% (active); in the assay with UACC-257 melanoma it was 75%; in the assay on M14 melanoma it was -6.93% (active).
In the case of `N=C(N)N=Nc1ccc(NN=C(N)N)c2ccccc12`, the growth was 106% with NCI-H23 lung; 117% in the assay on NCI-H226 lung; 97% with NCI-H322M lung; 108% with NCI-H460 lung; 93.7% in the assay with HOP-92 NSCLC; 87.1% with NCI-H522 lung. The growth with A549/ATCC NSCLC was 97.8%; in the assay with 786-0 renal, 95.3%; with COLO 205 colon, 111%; in the assay on DU-145 prostate, 113%; in the assay with K-562 leukemia, 103%; in the assay on MALME-3M melanoma it was 146%. In addition, the growth in the assay on MDA-MB-231 breast is 101%; in the assay on RXF 393 renal, 142%; in the assay with SF-295 CNS, 106%; with UACC-257 melanoma it was 105%; in the assay with M14 melanoma, 75.9%.

Source of the values: PubChem BioAssay (NCI).
